“And” between values parts separate entries of the source, which are not always exact repeats. Equal entries are not always repeated. Inconclusive results are not listed. More than one record can exist for a structure, and the calls need not agree. The source made the active and inactive calls. Unless noted, calls come from the whole dose curve.
Legend:
[1] = Nuclear factor erythroid 2-related factor 2/antioxidant responsive element (Nrf2/ARE) small molecule agonists: qHTS cell viability counter screen in human keratinocytes (AID 1919968; active = well fitted curve in the direction sought with a large enough effect in the repeat runs; an effect the other way counts as inactive or inconclusive; note: nearly all actives have a fitted effect of over 55% in size; note: potency is the fitted concentration of half-maximal effect)
Summary of the method: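 Viability counter-screen: KeratinoSens reporter cells, DMSO-delivered compounds, 23 h at 37 C, CellTiter-Fluor fluorescence.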

[2] = Nuclear factor erythroid 2-related factor 2/antioxidant responsive element (Nrf2/ARE) small molecule agonists: luciferase reporter gene qHTS assay in human keratinocytes (AID 1919969); note: nearly all actives have a fitted effect of over 35% in size; note: potency is the fitted concentration of half-maximal effect
[3] = molecular target: Gonadotropin-releasing hormone receptor (Homo sapiens) (UniProt P30968); assay: Human gonadotropin-releasing hormone receptor (GnRHR) small molecule agonists, calcium flux assay in GnRHR-HEK293 cells (AID 1920063); note: nearly all actives have a fitted effect of over 35% in size
Summary of the method: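 Tox21-format agonist screen using human GnRHR-expressing HEK293 cells and a fluorescent calcium dye; kinetic 3-min fluorescence reading after compound addition, 15-point concentration series run in triplicate.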

[4] = molecular target: KiSS-1 receptor (Homo sapiens) (UniProt Q969F8); assay: Human kisspeptin (KISS1R) small molecule agonists, calcium flux assay in KISS1R-HEK293 cells (AID 1920064; active = well fitted curve in the direction sought with a large enough effect in the repeat runs; an effect the other way counts as inactive or inconclusive)
Summary of the method: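 Intracellular calcium mobilization in KISS1R-HEK293 cells was recorded by fluorescence (Ex/Em 480/540) for 3 min following compound addition to cells pre-loaded 1 h with calcium dye.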

[5] = G protein-coupled receptor (GPCR) small molecule agonists, calcium flux assay: HEK293 wild type cell line counter screen (AID 1920065)
Summary of the method: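 In this agonist-mode screen, ATP is the positive control and DMSO the vehicle. Cells grow 18 h before a 1 h dye incubation at 37 C; signal is taken at Ex/Em 480/540 over 3 min.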

[6] = p53 small molecule agonists, cell-based qHTS assay with human liver microsomes (AID 1963577);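 note: p53 response element beta-lactamase reporter cells with liver microsomes plus NADPH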
Summary of the method: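 Steps: plate p53RE-bla cells, incubate 5 h at 37 C; add compound in DMSO; add microsomes (0.5 mg/mL final) and NADPH (0.5 mg/mL final); incubate 16 h at 37 C; add LiveBLAzer, 2 h RT; read fluorescence.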

[7] = p53 small molecule agonists, cell-based qHTS assay with rat liver microsomes (AID 1963578)
Summary of the method: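 Metabolic activation is supplied by rat liver microsomes with NADPH (each 0.5 mg/mL final). p53RE-bla cells incubate with compound 16 h at 37 C; reporter activity is measured by LiveBLAzer fluorescence.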

[8] = p53 small molecule agonists, cell-based qHTS assay with human liver microsomes: qHTS cell viability counter screen (AID 1963579); note: nearly all actives have a fitted effect of over 45% in size; note: potency is the fitted concentration of half-maximal effect
Summary of the method: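 After the 460/530 nm beta-lactamase read, CellTiter-Glo was added to the same wells and luminescence measured after 30 min at room temperature, giving viability of p53RE-bla cells treated 16 h with compounds plus microsomes and NADPH.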

[9] = p53 small molecule agonists, cell-based qHTS assay with rat liver microsomes: qHTS cell viability counter screen (AID 1963580); note: nearly all actives have a fitted effect of over 45% in size; note: potency is the fitted concentration of half-maximal effect
Summary of the method: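 In HCT-116 cells carrying a p53 response element-bla reporter, compounds were metabolically activated in situ by rat liver microsomes with NADPH over 16 h. Cell ATP content then served as the cytotoxicity measure.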

[10] = p53 small molecule agonists, cell-based qHTS assay: qHTS cell viability counter screen (AID 1963581); note: nearly all actives have a fitted effect of over 45% in size
Summary of the method: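 Compounds are pinned onto HCT-116 p53RE-bla cells and left 16 h at 37 C. Following the reporter FRET read, ATP is quantified by CellTiter-Glo luminescence after 30 min at room temperature.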

[11] = p53 small molecule agonists, cell-based qHTS assay (AID 1963582; active = well fitted activation curve with a large enough effect in the signal ratio in the repeat runs, not every such curve was filed as active; the % refers to the signal ratio)
Summary of the method: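 Agonist activity was scored from beta-lactamase FRET fluorescence in p53RE-bla cells treated 16 h at 37 C with compounds in DMSO, substrate incubation being 2 h at room temperature.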

[12] = molecular target: 5-hydroxytryptamine receptor 2A (Homo sapiens) (UniProt P28223); assay: 5-hydroxytryptamine receptor 2A (HTR2A) small molecule antagonists, cell-based qHTS assay (AID 1963586); note: nearly all actives have a fitted effect of over 45% in size
Summary of the method: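 Antagonist-mode intracellular calcium assay: DOI (4 nM) added after 5 min compound pre-incubation at room temperature to dye-loaded HTR2A-CHO cells. Fluorescence followed for 3 min, sampled every second.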

[13] = molecular target: 5-hydroxytryptamine receptor 2A (Homo sapiens) (UniProt P28223); assay: 5-hydroxytryptamine receptor 2A (HTR2A) small molecule agonists, cell-based qHTS assay (AID 1963587); note: nearly all actives have a fitted effect of over 30% in size; note: potency is the fitted concentration of half-maximal effect
Summary of the method: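 HTR2A-CHO cells, plated 18 h at 37 C/5% CO2, dye-loaded 1 h at 37 C; compounds in DMSO added by pin tool (agonist mode). Intracellular calcium flux read as kinetic fluorescence on FDSS over 2 min at 1 s intervals.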

[14] = molecular target: Muscarinic acetylcholine receptor M1 (Homo sapiens) (UniProt P11229); assay: Cholinergic receptor muscarinic 1 (CHRM1) small molecule antagonists, cell-based qHTS assay (AID 1963588); note: nearly all actives have a fitted effect of over 40% in size
Summary of the method: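 CHRM1-CHO calcium-flux assay, antagonist mode. Cells were seeded 18 h, dye-loaded 1 h at 37 C and given compound for 5 min at RT, then acetylcholine was added at 50nM. FDSS fluorescence was read 3 min; 15 concentrations, three runs.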

[15] = molecular target: Muscarinic acetylcholine receptor M1 (Homo sapiens) (UniProt P11229); assay: Cholinergic receptor muscarinic 1 (CHRM1) small molecule agonists, cell-based qHTS assay (AID 1963589); note: nearly all actives have a fitted effect of over 35% in size
Summary of the method: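 Stable CHRM1-CHO cells (human receptor) were incubated 18 h, dye-loaded for 1 h at 37 C and exposed to test compounds for agonist activity, with calcium-dependent fluorescence followed kinetically.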

[16] = cAMP Responsive Elements (CRE) small molecule agonists, cell-based qHTS assay (AID 1963590)
Summary of the method: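 FRET-based beta-lactamase readout (LiveBLAzer B/G, 2 h RT) quantified CRE activation in HEK 293T CRE-bla cells after 3 h treatment with DMSO-dissolved compounds.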

[17] = cAMP Responsive Elements (CRE) small molecule antagonists, cell-based qHTS assay (AID 1963591; active = well fitted inhibition curve with a large enough effect in the signal ratio in the repeat runs, not every such curve was filed as active; the % refers to the signal ratio)
Summary of the method: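 qHTS in CRE-bla HEK 293T cells: compound in DMSO, then 0.25 uM NKH477 (final), 3 h at 37 °C/5% CO2; beta-lactamase FRET read-out after 2 h substrate incubation.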

[18] = molecular target: Beta-2 adrenergic receptor (Homo sapiens) (UniProt P07550); assay: Adrenergic beta2 receptor (ADRB2) small molecule antagonists, cell-based qHTS assay (AID 1963592); note: nearly all actives have a fitted effect of over 50% in size; note: potency is the fitted concentration of half-maximal effect
Summary of the method: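 Cells (CHO, stable ADRB2 overexpression) incubated 18-20hr at 37C; compounds added from DMSO; agonist mix (1nM isoproterenol, 100uM IBMX, 25uM Ro-20-1724) added; 0.5hr RT; d2-cAMP and anti-cAMP-cryptate added; 1hr RT; 665/615 nm read.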

[19] = molecular target: D(2) dopamine receptor (Homo sapiens) (UniProt P14416); assay: Dopamine D2 receptor (DRD2) small molecule antagonists, cell-based qHTS assay (AID 1963595; active = well fitted inhibition curve with a large enough effect in the signal ratio in the repeat runs, with a control signal flat; the % refers to the signal ratio)
Summary of the method: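 DRD2-HEK293; 0.1 mM Ro20-1724; cpd 10 min RT; NKH477 200 nM + quinpirole 12 nM, 30 min RT; HTRF cAMP (cAMP-d2/anti-cAMP cryptate), 665/620 nm ratio after 1 h.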

[20] = molecular target: D(2) dopamine receptor (Homo sapiens) (UniProt P14416); assay: Dopamine D2 receptor (DRD2) small molecule agonists, cell-based qHTS assay (AID 1963594); note: nearly all actives have a fitted effect of over 35% in size
Summary of the method: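 HEK293 cells stably expressing DRD2 were cultured 24 h at 37 C, then given Ro20-1724 (0.1 mM final) and compounds for 10 min at room temperature. NKH477 (200nM) was then added for 30 min. cAMP was read by HTRF.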

Measured: Potency

Chain of Gonadotropin-releasing hormone receptor (Homo sapiens) (P30968 whole entry, looked up): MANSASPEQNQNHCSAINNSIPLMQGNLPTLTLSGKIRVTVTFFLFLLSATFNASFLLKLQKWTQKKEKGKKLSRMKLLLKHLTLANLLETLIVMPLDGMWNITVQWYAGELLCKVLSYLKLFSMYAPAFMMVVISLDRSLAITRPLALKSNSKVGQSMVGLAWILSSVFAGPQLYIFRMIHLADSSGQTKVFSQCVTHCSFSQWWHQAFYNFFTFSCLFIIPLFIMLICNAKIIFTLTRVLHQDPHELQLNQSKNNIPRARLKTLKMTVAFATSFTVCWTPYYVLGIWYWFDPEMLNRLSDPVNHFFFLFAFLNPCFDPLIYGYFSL
Chain of KiSS-1 receptor (Homo sapiens) (Q969F8 whole entry, looked up): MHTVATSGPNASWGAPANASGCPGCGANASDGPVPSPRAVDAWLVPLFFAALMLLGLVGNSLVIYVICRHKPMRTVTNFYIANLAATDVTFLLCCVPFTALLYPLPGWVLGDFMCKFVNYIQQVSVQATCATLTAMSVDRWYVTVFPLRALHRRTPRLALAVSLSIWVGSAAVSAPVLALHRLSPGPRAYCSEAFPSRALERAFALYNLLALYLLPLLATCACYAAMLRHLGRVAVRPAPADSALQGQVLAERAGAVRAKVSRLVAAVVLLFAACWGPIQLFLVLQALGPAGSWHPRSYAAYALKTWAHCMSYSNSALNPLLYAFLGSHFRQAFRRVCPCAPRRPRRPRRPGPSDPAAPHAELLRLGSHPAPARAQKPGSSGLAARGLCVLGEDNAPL
Chain of 5-hydroxytryptamine receptor 2A (Homo sapiens) (P28223 whole entry, looked up): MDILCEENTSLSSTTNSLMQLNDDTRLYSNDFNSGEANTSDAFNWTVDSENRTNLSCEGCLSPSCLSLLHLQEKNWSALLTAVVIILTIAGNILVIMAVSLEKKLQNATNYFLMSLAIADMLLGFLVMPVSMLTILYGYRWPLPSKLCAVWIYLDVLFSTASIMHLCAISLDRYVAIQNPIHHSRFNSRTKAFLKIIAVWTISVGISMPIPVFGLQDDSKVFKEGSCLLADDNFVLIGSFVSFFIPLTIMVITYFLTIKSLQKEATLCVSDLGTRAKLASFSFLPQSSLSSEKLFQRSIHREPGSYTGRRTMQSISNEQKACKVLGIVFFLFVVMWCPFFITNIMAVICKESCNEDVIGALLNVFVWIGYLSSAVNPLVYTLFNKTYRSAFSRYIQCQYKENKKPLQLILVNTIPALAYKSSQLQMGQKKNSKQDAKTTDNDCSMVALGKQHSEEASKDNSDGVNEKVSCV
Chain of Beta-2 adrenergic receptor (Homo sapiens) (P07550 whole entry, looked up): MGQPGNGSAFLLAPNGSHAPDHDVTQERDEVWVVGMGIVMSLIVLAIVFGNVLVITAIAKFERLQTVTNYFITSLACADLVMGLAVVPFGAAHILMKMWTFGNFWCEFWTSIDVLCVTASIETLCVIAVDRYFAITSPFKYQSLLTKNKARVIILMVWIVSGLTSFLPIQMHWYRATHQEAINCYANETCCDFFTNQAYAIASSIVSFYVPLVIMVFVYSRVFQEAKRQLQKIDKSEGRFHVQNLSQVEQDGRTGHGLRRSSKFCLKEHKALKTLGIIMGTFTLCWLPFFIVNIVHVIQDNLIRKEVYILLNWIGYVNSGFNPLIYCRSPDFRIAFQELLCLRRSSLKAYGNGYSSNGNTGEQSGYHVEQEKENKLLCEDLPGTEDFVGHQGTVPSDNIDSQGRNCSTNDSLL
Chain of Muscarinic acetylcholine receptor M1 (Homo sapiens) (P11229 whole entry, looked up): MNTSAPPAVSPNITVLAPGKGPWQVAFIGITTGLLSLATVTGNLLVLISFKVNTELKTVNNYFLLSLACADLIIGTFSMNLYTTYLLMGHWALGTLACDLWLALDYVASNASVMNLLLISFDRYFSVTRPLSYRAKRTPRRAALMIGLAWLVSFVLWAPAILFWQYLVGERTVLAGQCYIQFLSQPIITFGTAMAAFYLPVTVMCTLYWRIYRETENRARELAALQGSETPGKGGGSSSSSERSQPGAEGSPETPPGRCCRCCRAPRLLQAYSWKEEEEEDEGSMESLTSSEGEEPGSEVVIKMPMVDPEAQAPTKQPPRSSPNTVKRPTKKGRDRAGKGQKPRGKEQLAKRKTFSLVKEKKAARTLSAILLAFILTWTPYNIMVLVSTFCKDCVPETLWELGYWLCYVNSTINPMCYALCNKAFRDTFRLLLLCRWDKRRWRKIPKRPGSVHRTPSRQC
Chain of D(2) dopamine receptor (Homo sapiens) (P14416 whole entry, looked up): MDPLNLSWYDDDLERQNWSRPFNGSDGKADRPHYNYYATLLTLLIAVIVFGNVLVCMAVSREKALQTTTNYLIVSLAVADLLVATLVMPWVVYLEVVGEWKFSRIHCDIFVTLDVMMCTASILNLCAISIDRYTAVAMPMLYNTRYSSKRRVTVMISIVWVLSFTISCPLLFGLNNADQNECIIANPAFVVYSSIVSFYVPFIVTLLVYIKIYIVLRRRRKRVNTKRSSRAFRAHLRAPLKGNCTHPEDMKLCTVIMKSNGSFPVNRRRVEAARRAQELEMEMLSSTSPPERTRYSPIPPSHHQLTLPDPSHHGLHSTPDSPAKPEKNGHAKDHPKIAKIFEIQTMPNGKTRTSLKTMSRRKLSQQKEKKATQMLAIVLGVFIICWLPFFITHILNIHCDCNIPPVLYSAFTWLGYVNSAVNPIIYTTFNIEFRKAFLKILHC

C[C@@H]1CCN(C(=O)[C@H](CCCN=C(N)N)NS(=O)(=O)c2cccc3c2NC[C@H](C)C3)[C@@H](C(=O)O)C1
not listed: [20]
inactive: all other assays above

O=c1[nH]c2ccc(Cl)cc2o1
not listed: [20]
inactive: all other assays above

CCCCCC(=O)CC
not listed: [18]
inactive: all other assays above

CO[Si](C)(C)OC
not listed: [17]
inactive: all other assays above

CCCC/C=C\CCCCCCCCCC=O
inactive: all assays above

O=C(O)c1ccc(OCCCOc2ccc(C(=O)O)cc2)cc1
not listed: [17]
inactive: all other assays above

O=C1c2cccc(O)c2C(=O)c2c(O)cccc21
inactive and 3.35 µM (active): [1]
active: [2] 27.6 µM
not listed: [17] | [19]
inactive: all other assays above

COc1ccc(Cl)cc1C
not listed: [18] | [19]
inactive: all other assays above

COCC(O)CO (configuration not stated)
not listed: [18]
inactive: all other assays above

CN(C)C(=S)SC(=S)N(C)C
50.2 µM (active) and inactive: [13]
41.8 µM (active) and inactive: [8]
active: [1] 1.11 µM and 1.09 µM | [9] 16.6 µM and 5.76 µM
not listed: [17]
inactive: all other assays above

CCN(CCO)c1cccc(C)c1
not listed: [17]
inactive: all other assays above

CC(C)(C)NCC(O)COc1ccccc1OCC1CCCO1 (configuration not stated)
active: [18] 0.0266 µM
not listed: [17] | [20]
inactive: all other assays above

Cc1c(N)cccc1C(F)(F)F
not listed: [17]
inactive: all other assays above

C=CC(=O)OCCOC(=O)C=C
active: [2] 68.6 µM
not listed: [16]
inactive: all other assays above

c1ccc2cc3c4ccccc4c4ccccc4c3cc2c1
active: [2] 24.4 µM
not listed: [16]
inactive: all other assays above

CC(C)N=C=NC(C)C
not listed: [16]
inactive: all other assays above
